The nature of assay [1]: TOX21_p53_BLA_p2_viability: Viability Assessment in the Tox21 HCT-116 p53 Agonism Beta-lactamase Assay, Phase 2 (AID 2283591).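 Further: actives lower the ATP signal meaning cytotoxicity.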 An outline of the steps:
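HCT116 p53-bla cells, 4000/well, dosed after 5 h plating (217-fold dilution of DMSO stocks) and incubated 16 h at 37C. Viability taken as cellular ATP by CellTiter-Glo luminescence after 30 min RT; signal loss marks cytotoxicity.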

The target of assay [2] is Cellular tumor antigen p53 (Homo sapiens) (UniProt P04637). The assay is described as follows: TOX21_p53_BLA_p2_ratio: Tox21 HCT-116 p53 Agonism Beta-lactamase Assay, Ratio, Phase 2 (AID 2283592). An outline of the steps:
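An inducible beta-lactamase reporter in HCT116 cells signals p53 pathway activation. After 16 h chemical exposure at 37C, cells load CCF4-AM substrate for 2 h at room temperature; activity is the cleaved/uncleaved emission ratio relative to DMSO.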

Assay [3] in a line: TOX21_p53_BLA_p3_viability: Viability Assessment in the Tox21 HCT-116 p53 Agonism Beta-lactamase Assay, Phase 3 (AID 2283593).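 Further: cells exposed to compound for 16 h before reading.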 An outline of the steps: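 HCT116 cells, 4000/well, dosed 5 h after plating by pin transfer (217-fold dilution from DMSO stock) and incubated 16 h at 37C, 5% CO2. Viability read as ATP luminescence with CellTiter-Glo after 30 min at room temperature.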

In assay [4] the target is Cellular tumor antigen p53 (Homo sapiens) (UniProt P04637). The experiment in a line: TOX21_p53_BLA_p3_ratio: Tox21 HCT-116 p53 Agonism Beta-lactamase Assay, Ratio, Phase 3 (AID 2283596). The essentials: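 HCT116 p53-bla cells (4000/well) given compound in DMSO (217-fold dilution) after 5 h, incubated 16 h at 37C. CCF4-AM substrate 2 h at room temperature; 460/530 nm emission ratio, gain fitted against DMSO.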

The nature of assay [5]: TOX21_p53_BLA_p4_viability: Viability Assessment in the Tox21 HCT-116 p53 Agonism Beta-lactamase Assay, Phase 4 (AID 2283597).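 Further: hits lower the luminescence signal meaning cytotoxicity.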 An outline of the steps:
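Compound exposure of HCT116 cells lasts 16 h at 37C, 5% CO2, with DMSO stocks diluted 217-fold. Cellular ATP is then quantified by CellTiter-Glo luminescence after 30 min at room temperature.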

In assay [6] the target is Cellular tumor antigen p53 (Homo sapiens) (UniProt P04637). The experiment in a line: TOX21_p53_BLA_p5_ratio: Tox21 HCT-116 p53 Agonism Beta-lactamase Assay, Ratio, Phase 5 (AID 2283599). The essentials:
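HCT-116 p53-bla cells (4000/well) plated 5 h, dosed with compound (217-fold DMSO dilution) for 16 h at 37 C; CCF4-AM substrate 2 h at room temperature. Activity is the 460/530 nm emission ratio (405 nm excitation), fitted in gain-of-signal direction versus DMSO.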

A short description of assay [7]: TOX21_p53_BLA_p5_viability: Viability Assessment in the Tox21 HCT-116 p53 Agonism Beta-lactamase Assay, Phase 5 (AID 2283600). The essentials:
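Counter-readout for cytotoxicity: ATP-dependent luminescence from CellTiter-Glo, read in the beta-lactamase wells after 30 min at RT, following a 16 h compound exposure at 37C.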

The target in assay [8] is Cellular tumor antigen p53 (Homo sapiens) (UniProt P04637). The assay is described as follows: TOX21_p53_BLA_p4_ratio: Tox21 HCT-116 p53 Agonism Beta-lactamase Assay, Ratio, Phase 4 (AID 2283601). An outline of the steps:
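HCT-116 p53 beta-lactamase reporter cells (4000/well) preincubated 5 h, then compound (217-fold dilution of DMSO stock) for 16 h at 37C. CCF4-AM substrate added 2 h at room temperature; 460/530 nm emission ratio fitted upward versus DMSO.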

Assay [9] in a line: CCTE_Harrill_HTTr_Viability_MCF7: CCTE's 6-hour Cell Viability Assessment for the High-Throughput Transcriptomics (HTTr) Platform, in MCF-7 cells cultured in DMEM + 10% fetal bovine serum, Harrill Lab (AID 2284010; active means hit-call score of the fitted dose curve at least 0.9, where 1 is the maximum; inactive means score below 0.9). An outline of the steps:
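MCF-7 cells in DMEM + 10% FBS, 384-well, exposed 6 h to an eight-point dilution series. Membrane integrity scored by high-content imaging of propidium iodide exclusion; bidirectional fit versus DMSO.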

Assay [10] is described as follows: CCTE_Harrill_HTTr_Apoptosis_MCF7: CCTE's 6-hour Apoptosis Assessment for the High-Throughput Transcriptomics (HTTr) Platform, in MCF-7 cells cultured in DMEM + 10% fetal bovine serum, Harrill Lab (AID 2284011; active means hit-call score of the fitted dose curve at least 0.9, where 1 is the maximum; inactive means score below 0.9). The essentials:
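Cells are dosed with test chemicals at eight concentrations and imaged 6 hours later for caspase-3/7 activity using a green fluorogenic detection reagent. Activity is fitted in both directions against DMSO controls.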

Assay [11] has as its target PGR (gene 5241) (UniProt P06401). The assay is described as follows: TOX21_PR_BLA_Followup_Agonist_ratio: Tox21 HEK293 Progesterone Receptor (PR) Agonism Beta-lactamase Follow-Up Assay, Ratio (AID 2283933). An outline of the steps:
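PR-UAS-bla HEK293T cells in medium with 2% charcoal-stripped FBS were dosed after 6 h plating and incubated 16 h at 37C. LiveBLAzer FRET substrate was added for 2 h at room temperature. Cleaved/uncleaved substrate ratio fitted against DMSO; CellTiter-Glo viability run in the same wells.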

The target is the same in assay [12]. The assay is described as follows: TOX21_PR_BLA_Followup_Antagonist_ratio: Tox21 HEK293 Progesterone Receptor (PR) Antagonism Beta-lactamase Follow-Up Assay, Ratio (AID 2283934). An outline of the steps: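 PR-UAS-bla HEK293T cells, 3,000/well in 2% charcoal-stripped FBS, given compound plus 1nM R5020 agonist for 16 hr at 37C. Beta-lactamase FRET substrate 2 hours, ratio cleaved/uncleaved fluorescence; viability by CellTiter-Glo in same wells.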

Assay [13] is described as follows: TOX21_PR_BLA_Followup_Agonist_viability: Viability Assessment in the Tox21 HEK293 Progesterone Receptor (PR) Agonism Beta-lactamase Follow-Up Assay (AID 2283935).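 Further: signal loss means lower viability so actives are cytotoxic.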 The essentials:
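PR-UAS-bla HEK293T cells in 2% charcoal-stripped FBS medium, plated 6 hr before compound addition, exposed 16 hr at 37C. Viability read by CellTiter-Glo ATP luminescence after 30 min at room temperature, in the same wells as the beta-lactamase readout.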

The nature of assay [14]: TOX21_PR_BLA_Followup_Antagonist_viability: Viability Assessment in the Tox21 HEK293 Progesterone Receptor (PR) Antagonism Beta-lactamase Follow-Up Assay (AID 2283936).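 Further: hits lower the luminescence signal meaning cytotoxicity.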 The essentials: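 PR-UAS-bla HEK293T cells (3,000/well, 2% charcoal-stripped FBS) given compound plus R5020 agonist, 16 h at 37C. CellTiter-Glo added after bla read, 30 min at room temperature; luminescence loss indicates cytotoxicity.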

The target of assay [15] is PGR (gene 5241) (UniProt P06401). The experiment in a line: TOX21_PR_LUC_Followup_Agonist: Tox21 HEK293 Progesterone Receptor (PR) Agonism Luciferase Follow-Up Assay (AID 2283937; active means hit-call score of the fitted dose curve at least 0.9, where 1 is the maximum; inactive means score below 0.9). The essentials: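 HEK293-PR-A-luc cells, conditioned 5 days in 10% charcoal-stripped FBS medium, seeded 3,000/well for 5 h, then compound-treated 16 h at 37C. ONE-Glo luminescence read after 30 min at room temperature; gain of signal versus DMSO.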

The target is the same in assay [16]. The experiment in a line: TOX21_PR_LUC_Followup_Antagonist: Tox21 HEK293 Progesterone Receptor (PR) Antagonism Luciferase Follow-Up Assay (AID 2283938).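 Further: curve fitted upward as signal gain over DMSO baseline despite antagonist label.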 The essentials:
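A follow-up to the PR bla screen using HEK293-PR-A-luc cells, multiplexed with cell viability to flag cytotoxicity. Reporter luminescence after 16 h compound exposure was analysed relative to DMSO.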

Assay [17] is described as follows: TOX21_PR_LUC_Followup_Agonist_viability: Viability Assessment in the Tox21 HEK293 Progesterone Receptor (PR) Agonism Luciferase Follow-Up Assay (AID 2283941).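 Further: loss of signal means cytotoxicity so actives lower viability.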 The essentials:
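HEK293-PR-A-luc cells, kept in 10% charcoal-stripped FBS medium, were treated with compounds for 16 h at 37C. Viability read as cellular ATP by luciferase-coupled luminescence; loss of signal indicates cytotoxicity.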

The structures appear in SMILES notation. Records with an inconclusive call do not appear. The source made the active and inactive calls. How the source made its calls, unless noted: active means hit-call score of the fitted dose curve at least 0.9, where 1 is the maximum; inconclusive means response in the unintended direction; inactive means score below 0.9.

This note sets out measurements from PubChem BioAssay (EPA / NIEHS).

Sequence of Cellular tumor antigen p53 (Homo sapiens) (P04637 whole entry, looked up): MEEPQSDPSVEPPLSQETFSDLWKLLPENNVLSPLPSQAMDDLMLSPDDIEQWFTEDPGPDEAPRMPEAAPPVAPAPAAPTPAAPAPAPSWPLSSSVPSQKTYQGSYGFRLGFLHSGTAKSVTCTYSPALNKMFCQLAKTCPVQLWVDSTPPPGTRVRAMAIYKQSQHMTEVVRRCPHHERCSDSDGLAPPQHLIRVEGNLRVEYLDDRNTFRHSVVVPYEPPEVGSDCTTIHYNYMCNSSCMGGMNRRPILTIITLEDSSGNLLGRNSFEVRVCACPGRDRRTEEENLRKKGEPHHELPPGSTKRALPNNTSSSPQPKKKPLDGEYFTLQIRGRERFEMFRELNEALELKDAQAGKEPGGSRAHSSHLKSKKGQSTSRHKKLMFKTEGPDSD
Sequence of PGR (gene 5241) (P06401 whole entry, looked up): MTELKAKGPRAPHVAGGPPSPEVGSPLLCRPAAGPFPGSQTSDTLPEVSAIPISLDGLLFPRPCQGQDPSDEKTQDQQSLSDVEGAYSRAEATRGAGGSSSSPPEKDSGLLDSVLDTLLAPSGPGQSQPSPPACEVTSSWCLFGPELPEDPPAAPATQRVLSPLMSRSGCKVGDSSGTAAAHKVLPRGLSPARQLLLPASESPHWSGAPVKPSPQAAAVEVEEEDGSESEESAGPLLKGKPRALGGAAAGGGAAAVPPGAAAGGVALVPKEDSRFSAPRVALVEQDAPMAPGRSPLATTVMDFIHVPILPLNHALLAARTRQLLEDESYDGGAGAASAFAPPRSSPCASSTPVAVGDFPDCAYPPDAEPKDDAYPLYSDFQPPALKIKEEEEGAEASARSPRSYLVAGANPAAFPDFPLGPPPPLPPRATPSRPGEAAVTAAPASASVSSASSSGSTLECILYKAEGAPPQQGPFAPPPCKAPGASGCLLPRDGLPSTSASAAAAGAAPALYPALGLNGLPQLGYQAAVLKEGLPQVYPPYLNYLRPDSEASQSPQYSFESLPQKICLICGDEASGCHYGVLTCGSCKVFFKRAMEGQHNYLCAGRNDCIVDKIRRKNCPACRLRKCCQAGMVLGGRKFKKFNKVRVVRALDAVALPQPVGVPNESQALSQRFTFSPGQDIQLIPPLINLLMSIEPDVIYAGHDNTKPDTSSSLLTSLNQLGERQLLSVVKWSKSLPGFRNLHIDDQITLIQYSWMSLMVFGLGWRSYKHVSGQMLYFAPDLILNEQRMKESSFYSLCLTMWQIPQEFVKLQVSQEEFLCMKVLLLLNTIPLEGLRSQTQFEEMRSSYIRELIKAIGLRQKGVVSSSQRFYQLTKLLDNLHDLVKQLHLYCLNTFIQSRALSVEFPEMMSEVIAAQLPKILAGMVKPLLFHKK

As for `CC[C@H](OC(C)=O)C(C[C@H](C)NC)(c1ccccc1)c1ccccc1`, the molecule was called inactive in [1], in [2], in assay [3], in assay [4], in assay [6] and in assay [7]. Besides, the outcome in [8] was inactive. The AC50 in [5] was 51.1 µM (active).
In the case of `Oc1c(Br)c(Br)c(Br)c(Br)c1Br`, the molecule was classed as inactive in assay [1], in assay [3], in assay [5], in assay [6], in assay [7] and in assay [8]. Besides, the figures for the AC50 in [2] and in assay [4] were 1.56 µM (active) and 0.886 µM (active), respectively.
As for `N#CC(C#N)=Cc1cc(O)c(O)c(O)c1`, the outcome in assay [1], in assay [2], in assay [3], in assay [4], in assay [5] and in [6] was inactive. The outcome in assay [7] and in assay [8] was inactive.
Turning to `C[C@@H](Cc1ccccc1)NCCC(c1ccccc1)c1ccccc1`, the call in assay [1], in [2], in [3], in assay [4], in assay [6] and in assay [7] was inactive. Also, in [8], the outcome was inactive. Moreover, the AC50 in assay [5] was 12.5 µM (active).
For `CCCC(C)(COC(N)=O)COC(=O)NC(C)C` (stereo not drawn), the outcome in assay [1], in assay [2], in assay [3], in assay [4], in assay [5] and in assay [6] was inactive. For the same molecule, the result in assay [7], in assay [8], in [9] and in assay [10] was inactive.
As to `S=C=Nc1cccc2ccccc12`, the outcome in assay [1], in assay [3], in assay [4], in assay [5], in assay [6] and in assay [7] was inactive. Further, the AC50 in assay [2] was 38.5 µM (active); in assay [8] it was 32.4 µM (active).
On to `O=NN1CCN(N=O)CC1`, for which the result in [1], in assay [2], in assay [3], in assay [4], in assay [5] and in assay [7] was inactive. Also, in assay [8], the result was inactive.
For the molecule `Oc1c(Cl)c(Cl)cc(Cl)c1Cl`, the molecule was classed as inactive in assay [1], in assay [3] and in [5]. For the same molecule, the AC50 in assay [2] was 12.2 µM (active); in assay [4], 13.4 µM (active); in assay [6], 18.7 µM (active); in [8] it was 22.6 µM (active).
As for `C[C@@H]1CC[C@H]2[C@@H](C)C(=O)O[C@@H]3O[C@@]4(C)CC[C@@H]1[C@]32OO4`, the outcome in assay [1], in [2], in assay [3], in assay [4], in assay [5] and in assay [7] was inactive. In addition, the result in assay [8] was inactive.
As to `COc1ccc2c(c1OC)CN1CCc3cc4c(cc3C1C2)OCO4` (stereo not drawn), the call in assay [1], in [2], in assay [3], in assay [4], in assay [5] and in assay [7] was inactive. For the same molecule, the outcome (with PGR (gene 5241) [11]; in assay [13]; in assay [14]; with PGR (gene 5241) [15]; in [17]) was inactive. For the same molecule, the AC50 with PGR (gene 5241) [12] was 5.55 µM (active); with PGR (gene 5241) [16] it was 11.5 µM (active).
As for `CN1C[C@@H](NS(=O)(=O)N(C)C)C[C@@H]2c3cccc4c3c(cn4C)C[C@H]21`, the molecule was called inactive in assay [1], in assay [2], in assay [3], in assay [4], in assay [5] and in assay [6]. The result in assay [8] was inactive.
Turning to `CCOP(=O)(OCC)SCCSCC` (tested in a mixture with another compound), the result in assay [1], in [2], in assay [3], in [4], in assay [5] and in assay [6] was inactive. For the same molecule, in assay [8], the outcome was inactive.
